This note sets out measurements from PubChem BioAssay AID1626 (SRMLSC, 2009).

Each structure is given as a SMILES string. In all, about 220,000 compounds went through this assay and about 2,000 (0.91%) were called active. Roughly 2% stayed inconclusive and do not appear here. Not all results are given here. Results with a measured potency or affinity are listed apart. A number with no mark means an inactive call. Cut-off read from the data, not from the text of the source: inconclusive = inhibition above about 80% without an active follow-up result; inactive = below that; test concentration not stated here.

The experiment can be described thus: M. tuberculosis H37Rv growth inhibitors, H37Rv strain (AID 1626).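 Note: bacteria incubated seven days before Alamar blue readout; 0% = bacteria only wells and 100% = bacteria with antibiotic wells.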 The note with it: active compounds read high, concentration not given here.
As usually defined, the inhibition is the drop in the measured response relative to a control, in per cent. `CC1Cc2ccccc2N1C(=O)c1cnc2ccccn2c1=O` (stereo unspecified): the inhibition was -5.12%. As to `COc1ccc2cc(C(=O)N3CCCCCC3)sc(=O)c2c1OC`, the inhibition is -2.1%. The figure for `CCCCCC(=O)N1CC2(CC(c3cccc(NC(=O)CC(c4ccccc4)c4ccccc4)c3)=NO2)C[C@@H]1C(N)=O` (stereo partly specified) is 11.1%; for `Cc1nc(CNS(=O)(=O)c2cccs2)cs1` it is 5.2%; for `c1ccc2c(c1)ccc1ncccc12` it is -7.23%. The figure for `Nc1ccc(/C=C/c2ccc3ncccc3c2)cc1` is 17.8%; for `COc1cccc(-c2ccc(C#N)c(=O)[nH]2)c1` it is -3.44%; for `O=C(Nc1cccc(O)c1)c1cccc(S(=O)(=O)N2CCCC2)c1` it is -5.4%.

Regarding `C/C(=C\C(=O)c1ccccc1)Nc1ccc(O)cc1`, the inhibition is -1.7%.

With `O=C(Nc1ccccc1O)c1ccccc1O`, the inhibition is 0.57%. For the compound `C/C(=C\C(=O)c1cccnc1)Nc1ccc(O)cc1`, the inhibition was -6.05%. Consider `CC(=O)Nc1ccccc1O`, for which the inhibition was -3.72%. The figure for `COc1ccc(NC(=S)NC(C)c2ccncc2)cc1OC` (stereo unspecified) is 0.92%; for `O=C(O/N=C(\c1ccccc1)c1ccccn1)c1cccc2ccccc12` it is 4.72%. Turning to `CCN(CC(=O)NCc1cccs1)c1ccc(S(=O)(=O)N2CCN(C)CC2)cn1`, the inhibition is -7.08%.

In the case of `COc1ccc(-c2csc(/C(C#N)=C\c3ccc(OC)c([N+](=O)[O-])c3)n2)cc1`, the inhibition is 5.82%. The figure for `COc1ccc(-c2csc(/C(C#N)=C\c3ccc(O)c([N+](=O)[O-])c3)n2)cc1OC` is 73.4%; for `COc1ccc(S(=O)(=O)N2CCCCC2)cc1NC(=O)c1cc(C)on1` it is -0.76%; for `CNC(=S)Nn1cnc2ccccc21` it is 0.16%.

In the case of `c1ccc(-c2ccc(-n3ccnc3)cc2)cc1`, the inhibition is 1.87%.

`COc1ccc(-n2ccnc2)cc1`: the inhibition is 1.8%. In the case of `COc1ccc(OC)c(N2C(=O)CC(Cc3ccc(Cl)cc3)C2=O)c1` (stereo unspecified), the inhibition was -4.41%. To `Cc1nc2ccccc2c(=O)n1/N=C/C=C/c1ccccc1` belongs -2.49%; to `COc1cc2c(cc1OC)C1(NCC2)C(=O)Nc2ccccc21` (stereo unspecified), 0.79%; to `COc1ccc2c(c1)C1(Nc3ccccc3C(=O)N1c1ccccc1)C(=O)N2` (stereo unspecified), -1.38%.

As for `COc1ccc(C(=O)C2CCCN(Cc3ccc4nonc4c3)C2)c(OC)c1` (stereo unspecified), the inhibition was 4.61%. To `CC(C)NC(=O)NC(=O)CSc1ccccc1F` belongs 8.25%; to `Nc1[nH]ncc1-c1ccccc1`, 48.5%. Take `COc1ccc(-c2cn[nH]c2N)cc1`: the inhibition was 3.3%. Take `O=C(NCc1cn2ccsc2n1)c1cccs1`: the inhibition was 2.94%.

With `O=C(COC(=O)c1cc(S(=O)(=O)N2CCOCC2)ccc1O)Nc1cc(S(=O)(=O)N2CCCC2)ccc1Cl`, the inhibition was -7.64%. For the compound `Cc1cccnc1NC(=O)Nc1ccccc1`, the inhibition was -2.38%. In the case of `Cc1nc(NC(=O)c2ccc(F)cc2)sc1C(=O)Nc1ccc2c(c1)CCC2`, the inhibition was 10.8%. The figure for `Cc1ccc(C(=O)Nc2ccc3c(c2)CCC3)cc1` is 27.7%; for `O=C1CC2(CCCCCC2)Oc2ccc(Cl)cc21` it is -6.31%; for `COc1cccc(-c2cc(C(=O)NCCN3CCOCC3)no2)c1` it is 0.49%.

As to `COc1ccc(NC(=S)NCCCN2CCOCC2)cc1`, the inhibition is -0.5%. In the case of `CCCc1ccc(OCc2nc(-c3ccc(NC(=O)c4cccs4)cc3)no2)cc1`, the inhibition was 15.6%. The figure for `Cc1ccccc1OCc1nc(-c2ccc(NC(=O)c3ccco3)cc2)no1` is 19.3%; for `Cc1ccc(-n2c(-c3ccncc3)n[nH]c2=S)cc1` it is -9.92%; for `Cc1cc2oc(C(=O)N(Cc3cccs3)C3CCS(=O)(=O)C3)cc(=O)c2cc1Cl` (stereo unspecified) it is 0.6%.

In the case of `O=C(NCCc1ccccc1)C1CCN(Cc2ccccc2F)CC1`, the inhibition is 0.69%.

For the compound `CCCSc1nnc(Cn2c(=O)sc3ccccc32)n1C`, the inhibition was 3.51%. The figure for `CCOC(=O)c1c(NC(=O)C2COc3ccccc3O2)sc(C)c1C` (stereo unspecified) is -3.73%; for `CC1(C)Cc2c(sc(NC(=O)COc3ccccc3)c2C#N)C(C)(C)N1` it is -3.34%; for `Cc1ccc(OCC(=O)Nc2sc3c(c2C#N)CC(C)(C)NC3(C)C)cc1` it is 10.1%. The figure for `CCOC(=O)c1c(NC(=O)C2COc3ccccc3O2)sc(C(C)=O)c1C` (stereo unspecified) is -3.37%; for `CCOC(=O)c1cc2occc2n1CCCN1C(=O)c2ccccc2C1=O` it is -1.25%. The figure for `CCc1cc2ccc(OC)cc2nc1SCC(=O)NNC(C)=O` is 2.9%; for `CC(=O)N(NC(N)=O)C(C)CC(=O)C1C(C)C=CCC1(C)C` (stereo unspecified) it is -4.41%; for `CC(c1nnnn1C(C)(C)C)N(Cc1cccnc1)Cc1ccccc1Cl` (stereo unspecified) it is 11.3%. Turning to `O=C(Cc1cc(=O)[nH][nH]1)N/N=C/c1ccccc1Cl`, the inhibition is 0.78%.

For the compound `O=C(COc1ccccc1[N+](=O)[O-])N/N=C/c1ccc(O)c([N+](=O)[O-])c1`, the inhibition was -1.06%. Consider `O=[N+]([O-])c1ccc(/C=N/N/C(=N/c2ccccn2)c2ccccn2)cc1`, for which the inhibition is 6.35%. To `C=CCNC(=S)NNC(=O)c1ccc(=O)n(Cc2ccc(Cl)cc2Cl)c1` belongs 2.51%; to `COC(=O)/C(=C1/Oc2ccc(C(C)(C)C)cc2S1)C(F)(F)F`, -3.79%; to `COC(=O)/C(=C1/Oc2ccc(C)cc2S1)C(F)(F)F`, 1.01%. To `CCCCCn1c(=O)[nH]c2cc(C(=O)NCCN(CC)CC)ccc2c1=O` belongs 2.41%; to `Cc1cc2cc(C)c(SCC(=O)NCc3ccco3)nc2cc1C`, 2.4%; to `COC(=O)CCCC[C@H]1SC[C@H]2NC(=O)N[C@]21O`, -9.41%. The figure for `COc1ccc(Cl)cc1C(=O)Nc1ccc(NC(=O)C(C)C)cc1` is 6.21%.

On to `Cc1ccc(S(=O)(=O)n2c([N+](=O)[O-])cnc2C)c(C)c1C`, for which the inhibition was 2.51%. The figure for `Cc1nn(-c2ccccc2)c2sc(C(=O)O)cc12` is -2.71%.

For the compound `CC(=O)c1sc(NC(=O)c2cc3c(C)nn(-c4ccccc4)c3s2)nc1C`, the inhibition was -3.28%. To `Cc1ccc(Nc2nc(COC(=O)COc3ccc(C=O)cc3)cs2)cc1` belongs -1.49%; to `C/C=C/c1ccc(OCC(=O)OCC)c(OC)c1`, 78.2%; to `Cc1occc1-c1n[nH]c(=S)n1C`, -11.2%. For `NC(=O)C1CCN(C(=O)C2c3ccccc3C(=O)N3CCc4ccccc4C23)CC1` (stereo unspecified), the inhibition was 1.51%. With `CC(C)NC(=O)c1cnc(N2CCN(c3ccccn3)CC2)c2ccccc12`, the inhibition was 6.14%. For the compound `COc1ccccc1N1CCN(c2ncc(C(=O)N3CCN(c4cccc(Cl)c4)CC3)c3ccccc23)CC1`, the inhibition was 95%. The figure for `COc1cccc(-c2nn(C)c3sc(C(=O)N4CCN(c5ccccn5)CC4)cc23)c1` is 60%. The figure for `O=C(Nc1ccc(C(F)(F)F)cc1)c1cnc(N2CCN(c3ccccn3)CC2)c2ccccc12` is 65.3%; for `Cn1nc(-c2ccc(Cl)cc2)c2cc(C(=O)N3CCN(c4ccccc4)CC3)sc21` it is 7.8%. Turning to `O=C(c1cnc(N2CCN(c3ncccn3)CC2)c2ccccc12)N1CCN(c2ccccn2)CC1`, the inhibition was 1.07%.

As to `O=C(NN1C(=O)C2C3C=CC(O3)C2C1=O)c1cccc(Br)c1` (stereo unspecified), the inhibition was 5.77%. Regarding `Cc1c(C(=O)NCC2CCCO2)cccc1[N+](=O)[O-]` (stereo unspecified), the inhibition was 2.82%. Take `O=C(NCc1cccc(C(F)(F)F)c1)C1CCN(c2ncccn2)CC1`: the inhibition is -1.47%. As to `O=C(O)CCc1nc2ccccc2n(CCc2ccccc2)c1=O`, the inhibition was -8.81%. The figure for `O=C(C1CC(c2ccc(F)cc2)=NO1)N1CCc2ccccc2C1` (stereo unspecified) is -0.85%; for `O=C(c1cccc(F)c1)N1CCN(C(=O)c2nn3cccnc3c2Cl)CC1` it is 0.18%; for `O=C(c1ccc(F)cc1)C1CCN(C(=O)c2ccncc2)CC1` it is -7.5%.

As to `O=C(/C=N/O)Nc1ccc2sc3ccccc3c2c1`, the inhibition was 50.4%.

As for `N#Cc1c2n(c3c(=O)n(CC(=O)c4ccc(Br)cc4)cnc13)CCCC2`, the inhibition was 1.64%. `CC(C)CCN1CCN(Cc2nc(-c3ccccc3)cs2)CC1CCO` (stereo unspecified): the inhibition was 4.13%. To `Cn1cnc([N+](=O)[O-])c1Sc1ncnc2nc[nH]c12` belongs 7.31%. To `O=C(CSc1ncnc2nc[nH]c12)c1ccc([N+](=O)[O-])cc1` belongs -0.96%; to `COc1cc(/C=N/NC(=O)c2cncc(Br)c2)ccc1OC(=O)c1ccc2c(c1)OCO2`, -4.21%. Consider `COc1ccc2[nH]c(CN3CCC(CO)(CCOc4ccccc4)CC3)c(C)c2c1`, for which the inhibition was -2.25%.

Take `COc1cccc(CC2(CO)CCCN(Cc3ccc(C)s3)C2)c1` (stereo unspecified): the inhibition was 4%.

Turning to `COc1cccc(CC2(CO)CCCN(Cc3cc4ccccc4[nH]3)C2)c1` (stereo unspecified), the inhibition is 9.65%.

Turning to `OCC1(CCOc2ccccc2)CCN(CC2=Cc3cc(Cl)ccc3OC2)CC1`, the inhibition was 6.89%. Regarding `COc1cc(OC)cc(C(=O)NCC(=O)OCC(=O)N2c3ccccc3NC(=O)C2(C)C)c1`, the inhibition was -1.81%. The figure for `COc1ccc(CN2CCN(CCCc3ccccc3)CC2)c(OC)c1` is 1.06%; for `COc1cccc(C2C(C(=O)c3cc4cccc(OC)c4o3)=C(O)C(=O)N2c2cc(C)on2)c1OC` (stereo unspecified) it is -9.58%; for `COc1cc2c(cc1OC)C(C)N(C(=O)c1cc3ccccc3o1)CC2` (stereo unspecified) it is 3.79%. For `Cc1cc(=O)oc2cc(OCC(=O)Nc3ccc(S(=O)(=O)N(C)C)cc3)ccc12`, the inhibition is -9.04%.
